The whole screen tested about 91,000 compounds, of which about 290 (0.32%) were called active. Entries that show only a call come without a potency. Another 7% or so got no clear call; they are omitted. The call rests on the fitted dose curve; in most records, active means well fitted inhibition curve with a large enough effect; inconclusive means small, poorly fitted or top-dose-only effect; inactive means no such curve, though single readings can be large or run the other way. The sample as a whole holds a higher share of actives than the screen did.
Potency means the concentration at half of the fitted maximal effect.

Single-stranded DNA cytosine deaminase (Homo sapiens), sequence (Q9GZX7 whole entry, looked up): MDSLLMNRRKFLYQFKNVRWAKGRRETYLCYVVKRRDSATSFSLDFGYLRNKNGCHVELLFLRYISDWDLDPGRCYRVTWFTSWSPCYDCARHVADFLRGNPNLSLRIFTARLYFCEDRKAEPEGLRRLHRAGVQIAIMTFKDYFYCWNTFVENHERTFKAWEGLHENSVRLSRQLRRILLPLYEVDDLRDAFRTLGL

This experiment addresses Single-stranded DNA cytosine deaminase (Homo sapiens) (UniProt Q9GZX7). The experiment is described as follows: Primary qHTS assay for inhibitors of Activation Induced Cytidine Deaminase (AID): AID signal. Further: nearly all actives have a fitted effect of over 25% in size. The following applies: AID deamination FRET fluorescence, UDG-coupled, 4 h; series mostly up to 115 µM. The text has this:
Assay Provider (PI) Patricia Gearhart Ph.D.
National Institute on Aging
National Institute of Health (NIH), Bethesda, MD
Assay Provider (PI) Rahul Kohli Ph.D.
Perelman School of Medicine
University of Pennsylvania, Philadelphia, PA
Activation-Induced Deaminase (AID) is a cytosine deaminase which converts cytosine into uracil within stretches of ssDNA. The presence of uracil in DNA initiates a cascade of mutagenic DNA repair to introduce point mutations and DNA double strand breaks. Specific targeting of AID to the immunoglobulin heavy chain loci (Igh) promotes mutagenesis in the antibody variable region for somatic hypermutation (SHM) or switch regions leading to class switch recombination (CSR). However, AID also plays a role in accumulating unnecessary mutations across the genome. Mis-targeting of AID results in the initiation of tumor development and leads to greater drug resistance among cancer cells when continually expressed. To identify an AID inhibitor, a small molecule library will be screened in collaboration with NCATS core facility at NIH. To confirm biological function, inhibitors will be examined in an in vitro murine B-cell activation assay and subsequent secondary validation screens. Top molecules will be further screened to identify inhibitory efficacy against a wild type primary splenocytes assay. Using these approaches, we hope to identify a small molecule with great efficacy and low toxicity for use as a molecular probe to further characterize AID's intricacies, or even as a therapeutic.
A FRET based analysis of cytosine deamination, was developed to identify potential inhibitors of AID catalytic activity. This screen has two signal output, Read 1 evaluates the AID inhibition response. The second readout (Read 2) evaluates UDG response and is uses as a counterscreen to exclude false positive inhibitors. Inhibition in AID and inactivity in the UDG signal is the desired outcome for this assay.
SEQUENCE No. (e.g., 1, 2, 3, etc.); […] (e.g., Cells, Incubation, Reagent, etc.); VALUE; DESCRIPTION
1a; Reagent; 3 uL; [4/3x] 1 uM AID/2.67 U/mL UDG
1b; Reagent; 3 uL; 2 U/mL UDG
1c; Reagent; 3 uL; 1 uM AID
2a; Compound; 46 nL; Follow-up plates (0.64 uM - 10 mM)
2b; Control; 46 nL; ATA ([…] - 10 mM)
3; Time; 10 min; incubation at room temperature
5; Time; 4 hr; incubation at room temperature
6; Reagent; 4 uL; [2x] 250 mM NaOH
7; Time; 15 sec; centrifuge at 1000 rpm
8; Time; 30 min; incubation at room temperature
9a; Detection; fluorescence (Read 1: AID); EnVision (PerkinElmer) plate reader, 540 excitation and 590 emission filters
9b; Detection; fluorescence (Read 2: UDG); EnVision (PerkinElmer) plate reader, 560 excitation and 665 emission filters
NOTES (numbers refer to sequence above)
1a; Reagents were dispensed in a medium-binding black solid-bottom Greiner plates (789176F) using a BioRptr liquid dispenser. Dispense 3 uL of [4/3x] 1 uM AID (provided by Kohli lab) and [4/3x] 2 U/mL UDG (NEB M0280L) into columns 1, 2, 5 to 48.
1b; Dispense 3 uL of [4/3x] 2 U/mL UDG into column 3.
1c; Dispense 3 uL of [4/3x] 1 uM AID into column 4.
2a; Compound (7-points [uM] (0.64; 3.2; 16; 80; 400; 2,000; 10,000; 20,000) double pin-transferred (Dip Factor = 2) using the Kalypsys (Wako USA) pintool equipped with a 1536 pinhead for a final concentration range of 7.32 nM - 114 uM. […]
9a; Fluorescence signal (column label AID) was read using the EnVision plate reader. […]
A general note: In qHTS, concentration-response curves come from the screen itself.
Take `CC(=O)c1c(O)c(C)c(O)c(Cc2c(O)c3c(c(C(=O)/C=C/c4ccccc4)c2O)OC(C)(C)C=C3)c1O`: the Potency is 28.2 µM (active).

For `O=C(O)CCS(=O)(=O)C(Cl)Cl`, the Potency entry is “inactive”. On to `Cc1cccc2c(CCN)c[nH]c12`, for which the Potency result is “inactive”. Regarding `COC1CC(OC2CCC3(C=O)[C@H]4CCC5(C)C(C6=CC(=O)OC6)CCC5(O)[C@@H]4CCC3(O)C2)OC(C)C1O` (stereo not given in full), the Potency entry was “inactive”. In the case of `COc1cccc(CNCCc2ccccc2)c1` it was “inactive”.

Source of the values: PubChem BioAssay AID1347428 (National Center for Advancing Translational Sciences (NCATS), 2020).
